Measurements from PubChem BioAssay.
Activity calls are given as the source filed them.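 Rule for the calls, unless noted: active = fluorescence slope higher than the sample average by over 3 SD (cut at about -0.22 in these data, passing the limit was not always enough); inactive = the rest.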

How the values were obtained:
[1] = inhibitors of TNFa-induced NFkB p65 translocation, primary screen, imaging, HUVEC, MLSMR starter and 10KST1 sets (AID 438;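 active = inhibition above 20% together with a positive visual image hit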;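 note: compound added about 3h40 before a 20 min TNFalpha stimulation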;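 for inhibition: signal is the nuclear over cytoplasmic p65 intensity ratio per well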); conditions: HUVEC TNFa-induced p65 nuclear translocation; cell count: measured here: nuclei count (cytotoxicity indicator), at 2.08 µM unless noted; inhibition: at 2 µM, stronger effect = higher value unless noted
[2] = inhibitors of mutant huntingtin aggregation, primary screen, imaging, exon1htt(103Q)mCFP cells, high-content imaging (AID 483;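 active = visual image review flags a hit and inhibition of aggregation exceeds 20%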;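 note: compound exposure lasted 3 days before fixation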;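 for nuclei count: percent of the per-plate median nuclei count of sample wells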); conditions: exon1htt(103Q)mCFP cell line, aggregate imaging, at 2 µM; inhibition of aggregation: stronger effect = higher value; nuclei count: measured here: cell count, toxicity
[3] = inhibitors of E-selectin induction by TNFa, primary screen, imaging, HUVEC, immunofluorescence, MLSMR starter and 10KST1 sets (AID 487;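 active = visually confirmed hit in the image check and inhibition above 20%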;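 for inhibition: signal is fraction of cell area covered by stained E-selectin grains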;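 for nuclei count: 100% = median nuclei count of all wells on the same plate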); conditions: HUVEC TNFalpha-induced E-selectin immunofluorescence imaging, at 2 µM; inhibition: stronger effect = higher value; nuclei count: measured here: cell number, toxicity
[4] = biological target: Voltage-gated potassium channel subunit beta-2 (Rattus norvegicus) (UniProt P62483); assay: KvBeta enzyme negative modulators, primary screen, biochemical, NADPH fluorescence (AID 622); conditions: recombinant KvBeta, 4-cyanobenzaldehyde reduction, at 10 µM, stronger effect = higher value;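 note: slope of raw intensity against log time taken from 70 to 1610 s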
Sequence of Voltage-gated potassium channel subunit beta-2 (Rattus norvegicus) (P62483 whole entry, looked up): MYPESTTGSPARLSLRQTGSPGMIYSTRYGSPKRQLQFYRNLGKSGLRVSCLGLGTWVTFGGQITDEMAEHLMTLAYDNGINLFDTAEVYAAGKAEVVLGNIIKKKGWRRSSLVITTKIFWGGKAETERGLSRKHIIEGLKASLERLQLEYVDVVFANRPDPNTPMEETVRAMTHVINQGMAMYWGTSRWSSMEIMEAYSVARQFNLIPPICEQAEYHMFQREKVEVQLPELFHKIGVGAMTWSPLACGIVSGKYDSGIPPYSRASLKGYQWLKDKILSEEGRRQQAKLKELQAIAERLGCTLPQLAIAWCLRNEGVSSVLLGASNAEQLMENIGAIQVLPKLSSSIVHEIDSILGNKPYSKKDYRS

[5] = biological target: Voltage-gated potassium channel subunit beta-2 (Rattus norvegicus) (UniProt P62483); assay: KvBeta positive modulators, primary screen, biochemical, NADPH fluorescence (AID 623;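 active = NADPH fluorescence slope more negative than the mean of all samples by about 3 SD, 99.7% confidence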;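 note: fluorescence intensity change per second fitted from 20 to 320 s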); conditions: Recombinant KvBeta, NADPH fluorescence decrease slope, 10 min; at 10 µM; stronger effect = lower value
[6] = biological target: Alpha-2C adrenergic receptor (Homo sapiens) (UniProt P18825); assay: modulators of alpha2C/GIRK thallium flux, primary screen, cell-based, HEK293 alpha2C/GIRK1/2 (AID 624;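 active = fluorescence slope after compound addition differing from the mean of all screened samples at 99.7% confidence, in either direction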;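 note: slope of fluorescence ratio to pre-addition baseline per second over 15 to 24 s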); conditions: thallium flux BTC fluorescence, at 10 µM, actives lie on both sides
Sequence of Alpha-2C adrenergic receptor (Homo sapiens) (P18825 whole entry, looked up): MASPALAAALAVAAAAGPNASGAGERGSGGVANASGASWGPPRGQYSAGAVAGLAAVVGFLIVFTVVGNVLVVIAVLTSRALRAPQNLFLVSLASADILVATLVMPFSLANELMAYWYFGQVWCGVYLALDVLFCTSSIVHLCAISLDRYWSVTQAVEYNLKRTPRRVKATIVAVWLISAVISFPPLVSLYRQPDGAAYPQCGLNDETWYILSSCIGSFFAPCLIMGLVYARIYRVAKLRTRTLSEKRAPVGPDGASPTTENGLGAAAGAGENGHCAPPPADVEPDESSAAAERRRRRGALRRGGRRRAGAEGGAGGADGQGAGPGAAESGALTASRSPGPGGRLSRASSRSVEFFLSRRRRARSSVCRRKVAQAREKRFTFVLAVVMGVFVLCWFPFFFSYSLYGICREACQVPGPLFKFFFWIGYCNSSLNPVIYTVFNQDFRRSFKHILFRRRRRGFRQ

[7] = inhibitors of Sendai virus-induced IRF3 signaling, primary screen, TLR/RLR signaling modifier project, cell-based, Sendai virus stimulus, luciferase, 10K MLSCN set (AID 602276;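 active = inhibition at or above 50% at 10 µM; inactive = inhibition below 50%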;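 note: firefly luciferase from ISG56 promoter only with Renilla not read in this screen; 0% = Sendai virus plus DMSO and 100% = medium plus DMSO without virus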); conditions: HEK293 RL24 IRF3 luciferase reporter, at 10 µM, stronger effect = higher value
[8] = inhibitors of poly I:C-induced TLR3 signaling, primary screen, cell-based, poly I:C stimulus, luciferase, 10K MLSCN set (AID 602277;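 active = inhibition of the reporter signal at or above 50%; inactive = inhibition below 50%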); conditions: HEK293-TLR3 RL24 IRF3 luciferase reporter, at 10 µM, stronger effect = higher value

| SMILES | cell count [1] | inhibition [1] | inhibition of aggregation [2] | nuclei count [2] [%] | inhibition [3] | nuclei count [3] [%] | fluorescence slope [4] | NADPH fluorescence slope [5] | slope [6] | inhibition [7] | inhibition [8] |
| --- | --- | --- | --- | --- | --- | --- | --- | --- | --- | --- | --- |
| CC(C)CC12CN3CCN(CC(C3)/C1=N/O)C2 | 291 | -16.4% (inactive) | -20% (inactive) | 126 | 4.9% (inactive) | 109 | -0.496 (inactive) | -1.4e-05 (inactive) | 0.00751 (inactive) | 19.2% (inactive) | 21.5% (inactive) |
| COc1ccc(N2CCN(CCCN)CC2)cc1 | 356 | 2.8% (inactive) | -5.7% (inactive) | 106 | -21% (inactive) | 113 | -0.603 (inactive) | -1.3e-05 (inactive) | 0.00595 (inactive) | 11.2% (inactive) | 15.4% (inactive) |
| O=c1c2ccccc2nc(CSc2ncnc3nc[nH]c23)n1-c1ccccc1 | 546 | 2.3% (inactive) | 2.9% (inactive) | 106 | -123% (inactive) | 103 | -0.492 (inactive) | -9.1e-05 (inactive) | 0.00489 (inactive) | -0.567% (inactive) | 13.7% (inactive) |
| CCn1nc(-c2ccccc2)nc2c(=O)n(C)c(=O)nc1-2 | 367 | -31.1% (inactive) | -8.2% (inactive) | 86 | -133% (inactive) | 109 | -0.457 (inactive) | 1.4e-06 (inactive) | -0.00207 (active) | -39.4% (inactive) | 94.3% (active) |
| c1ccc(C2NCc3ccccc3-n3cccc32)cc1 (stereo not given) | 704 | -11% (inactive) | 22.5% (inactive) | 66.6 | -10.1% (inactive) | 93.5 | -0.554 (inactive) | -4e-05 (inactive) | 0.00504 (inactive) | 6.74% (inactive) | 15.8% (inactive) |
| CCNc1ccc(P(=S)(N(C)C)N(C)C)cc1 | 441 | 16.7% (inactive) | -8.4% (inactive) | 115 | -422% (inactive) | 153 | -0.622 (inactive) | -1.6e-05 (inactive) | 0.00749 (inactive) | 10.5% (inactive) | 26.1% (inactive) |
| COc1ccc(C(=O)C(C)(C)NO)cc1 | 653 | -4.6% (inactive) | 12.4% (inactive) | 94.3 | -81.1% (inactive) | 119 | -0.62 (inactive) | 1.3e-05 (inactive) | 0.00701 (inactive) | 12.6% (inactive) | 26.7% (inactive) |
| COc1ccc(C2SCC(=O)Nc3c2c(=O)[nH]n3C2CCCCCC2)cc1OC (stereo not given) | 316 | 21% (inactive) | -0.4% (inactive) | 97.9 | -11.5% (inactive) | 109 | -0.614 (inactive) | -4.2e-05 (inactive) | 0.00412 (inactive) | 13.9% (inactive) | 23.3% (inactive) |
| C(#CCN1CCOCC1)COCC#Cc1ccccc1 | 422 | 1.2% (inactive) | 12.8% (inactive) | 94.4 | -4.6% (inactive) | 112 | -0.622 (inactive) | -5e-05 (inactive) | 0.00639 (inactive) | 8.54% (inactive) | 30.6% (inactive) |
| CC#CP(=O)(OCC)C(O)(c1ccccc1)C(F)(F)F (stereo not given) | 621 | 12.5% (inactive) | 4.9% (inactive) | 90.8 | -29.4% (inactive) | 110 | -0.621 (inactive) | 5.6e-07 (inactive) | 0.0037 (inactive) | 15% (inactive) | 23.4% (inactive) |
| O=c1[nH]c(=O)n(Cc2ccc(F)cc2)c(O)c1C=NCCCN1CCOCC1 | 728 | -22.4% (inactive) | 4.6% (inactive) | 105 | 35.3% (inactive) | 101 | -0.441 (inactive) | 1.3e-06 (inactive) | 0.00502 (inactive) | -0.0843% (inactive) | 3.86% (inactive) |
| CC(C)OCCCNC(=O)c1c(N)n(Cc2cccs2)c2nc3ccccc3nc12 | 434 | -9.3% (inactive) | 17.9% (inactive) | 90.9 | 4.6% (inactive) | 134 | -0.212 (inactive) | 1.8e-05 (inactive) | 0.00386 (inactive) | 14.8% (inactive) | 37.4% (inactive) |
| Cc1ccnc(-n2c(-c3ccco3)nc3ccccc3c2=O)c1 | 445 | 10.2% (inactive) | -19.2% (inactive) | 115 | -4.3% (inactive) | 106 | -0.508 (inactive) | -3.8e-05 (inactive) | 0.0068 (inactive) | 6.03% (inactive) | -0.166% (inactive) |
| CCC(=NCC1CCCO1)c1c(O)n(Cc2ccccc2)c(=O)[nH]c1=O (stereo not given) | 707 | -6% (inactive) | 6.5% (inactive) | 97.1 | -57.1% (inactive) | 120 | -0.512 (inactive) | -5.3e-05 (inactive) | 0.00608 (inactive) | -5.89% (inactive) | 19.3% (inactive) |
| CN1C(=O)C(Cc2cccc3ccccc23)C(=O)N(C)C1=O | 393 | 6.3% (inactive) | -7.2% (inactive) | 108 | -57.4% (inactive) | 125 | -0.47 (inactive) | -4.8e-05 (inactive) | 0.00658 (inactive) | 2.57% (inactive) | 32.2% (inactive) |
